One compound from ChEMBL document CHEMBL2218924, “A broad activity screen in support of a chemogenomic map for kinase signalling research and drug discovery” (Biochem J, 2013) can be followed below.

The target of test [1] is T1, Ephrin type-A receptor 3 (Homo sapiens) (UniProt P29320).
T1 sequence (whole entry): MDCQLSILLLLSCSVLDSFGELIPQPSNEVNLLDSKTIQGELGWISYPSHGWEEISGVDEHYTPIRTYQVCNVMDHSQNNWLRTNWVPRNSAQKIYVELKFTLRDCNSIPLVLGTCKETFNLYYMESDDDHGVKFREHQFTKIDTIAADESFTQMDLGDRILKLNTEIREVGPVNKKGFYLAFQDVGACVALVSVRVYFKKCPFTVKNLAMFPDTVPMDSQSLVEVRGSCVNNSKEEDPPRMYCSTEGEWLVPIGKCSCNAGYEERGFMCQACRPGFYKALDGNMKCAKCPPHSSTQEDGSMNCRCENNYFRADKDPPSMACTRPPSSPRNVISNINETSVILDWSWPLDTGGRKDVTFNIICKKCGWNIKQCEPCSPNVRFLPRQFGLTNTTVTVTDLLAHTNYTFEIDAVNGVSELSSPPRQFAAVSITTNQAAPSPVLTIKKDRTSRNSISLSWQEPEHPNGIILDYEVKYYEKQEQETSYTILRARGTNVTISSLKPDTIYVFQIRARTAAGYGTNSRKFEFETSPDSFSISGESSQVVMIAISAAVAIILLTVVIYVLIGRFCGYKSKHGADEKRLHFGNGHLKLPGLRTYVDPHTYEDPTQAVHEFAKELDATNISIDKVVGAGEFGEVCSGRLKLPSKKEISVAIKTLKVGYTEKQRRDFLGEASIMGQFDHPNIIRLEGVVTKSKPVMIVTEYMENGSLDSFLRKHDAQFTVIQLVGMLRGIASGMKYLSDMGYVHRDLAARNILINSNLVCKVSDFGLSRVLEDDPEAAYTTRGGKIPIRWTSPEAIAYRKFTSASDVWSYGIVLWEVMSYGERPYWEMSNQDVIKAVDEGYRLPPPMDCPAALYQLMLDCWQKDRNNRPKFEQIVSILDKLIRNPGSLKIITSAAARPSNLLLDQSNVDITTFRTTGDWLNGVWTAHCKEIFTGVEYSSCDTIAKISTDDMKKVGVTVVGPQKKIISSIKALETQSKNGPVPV
The following applies: at 10 µM.

The target of test [2] is Ephrin type-A receptor 4 (Homo sapiens) (UniProt P54764). As to conditions: at 1 µM.
Chain of Ephrin type-A receptor 4 (Homo sapiens) (P54764 whole entry): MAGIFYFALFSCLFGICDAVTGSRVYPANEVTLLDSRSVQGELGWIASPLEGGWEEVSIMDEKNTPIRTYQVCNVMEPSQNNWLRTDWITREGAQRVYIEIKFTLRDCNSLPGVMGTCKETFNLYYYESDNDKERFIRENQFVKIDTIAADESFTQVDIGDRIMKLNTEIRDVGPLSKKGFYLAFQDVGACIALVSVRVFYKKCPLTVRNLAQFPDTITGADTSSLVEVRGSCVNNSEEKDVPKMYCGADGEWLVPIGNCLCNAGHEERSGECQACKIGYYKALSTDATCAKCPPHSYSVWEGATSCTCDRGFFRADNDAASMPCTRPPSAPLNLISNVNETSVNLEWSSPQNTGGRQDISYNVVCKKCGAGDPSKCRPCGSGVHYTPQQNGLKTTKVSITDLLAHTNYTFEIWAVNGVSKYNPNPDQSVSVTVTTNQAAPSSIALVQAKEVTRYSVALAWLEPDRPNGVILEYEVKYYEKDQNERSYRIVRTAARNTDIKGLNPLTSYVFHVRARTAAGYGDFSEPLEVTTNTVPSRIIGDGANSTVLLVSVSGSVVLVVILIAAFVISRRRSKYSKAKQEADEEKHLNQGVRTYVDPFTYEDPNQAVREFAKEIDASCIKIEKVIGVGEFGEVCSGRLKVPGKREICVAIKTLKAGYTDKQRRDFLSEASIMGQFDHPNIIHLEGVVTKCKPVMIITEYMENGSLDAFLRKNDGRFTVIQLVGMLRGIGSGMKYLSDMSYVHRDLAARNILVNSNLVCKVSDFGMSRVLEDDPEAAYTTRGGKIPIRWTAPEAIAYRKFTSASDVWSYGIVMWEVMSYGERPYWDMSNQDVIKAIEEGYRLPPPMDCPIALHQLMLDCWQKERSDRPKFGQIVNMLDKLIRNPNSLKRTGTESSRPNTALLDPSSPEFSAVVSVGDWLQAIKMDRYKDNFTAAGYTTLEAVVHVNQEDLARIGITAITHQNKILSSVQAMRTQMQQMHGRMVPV
Test [3] shares this target. As to conditions: at 10 µM.
Test [4] has as its target Ephrin type-A receptor 5 (Homo sapiens) (UniProt P54756). The following applies: at 1 µM.
The target is the same in test [5]. As to conditions: at 10 µM.
Test [6] has as its target Ephrin type-A receptor 7 (Homo sapiens) (UniProt Q15375). As to conditions: at 1 µM.
Test [7] shares this target. The following applies: at 10 µM.
Test [8] deals with T2, Ephrin type-A receptor 8 (Homo sapiens) (UniProt P29322).
T2 sequence (whole entry): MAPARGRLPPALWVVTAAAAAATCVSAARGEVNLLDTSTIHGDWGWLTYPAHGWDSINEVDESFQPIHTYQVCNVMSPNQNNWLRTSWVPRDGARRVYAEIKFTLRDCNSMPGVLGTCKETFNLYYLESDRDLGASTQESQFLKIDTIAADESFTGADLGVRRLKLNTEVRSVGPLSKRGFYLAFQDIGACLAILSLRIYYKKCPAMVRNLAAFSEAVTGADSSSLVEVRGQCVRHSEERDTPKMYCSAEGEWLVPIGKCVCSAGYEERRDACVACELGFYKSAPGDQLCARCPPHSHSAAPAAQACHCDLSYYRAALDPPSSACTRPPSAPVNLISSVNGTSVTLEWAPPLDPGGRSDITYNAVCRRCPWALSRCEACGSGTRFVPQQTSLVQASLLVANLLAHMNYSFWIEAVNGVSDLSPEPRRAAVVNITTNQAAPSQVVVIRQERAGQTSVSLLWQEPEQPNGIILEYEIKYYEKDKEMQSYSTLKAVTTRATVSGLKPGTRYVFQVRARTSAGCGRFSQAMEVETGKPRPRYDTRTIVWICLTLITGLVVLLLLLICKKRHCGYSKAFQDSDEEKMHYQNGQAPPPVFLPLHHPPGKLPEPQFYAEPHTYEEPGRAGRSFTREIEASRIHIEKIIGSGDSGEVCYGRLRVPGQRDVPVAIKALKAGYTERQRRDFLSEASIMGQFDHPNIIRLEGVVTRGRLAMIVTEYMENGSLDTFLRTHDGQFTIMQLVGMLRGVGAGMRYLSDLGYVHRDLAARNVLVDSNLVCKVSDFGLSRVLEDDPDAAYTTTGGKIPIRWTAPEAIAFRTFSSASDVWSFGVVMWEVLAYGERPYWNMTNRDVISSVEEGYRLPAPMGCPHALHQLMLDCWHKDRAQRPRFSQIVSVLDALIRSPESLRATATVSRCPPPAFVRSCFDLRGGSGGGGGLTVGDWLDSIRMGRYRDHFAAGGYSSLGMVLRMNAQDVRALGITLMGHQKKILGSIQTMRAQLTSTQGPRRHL
The following applies: at 1 µM.

The target of test [9] is T2, Ephrin type-A receptor 8 (Homo sapiens). The following applies: at 10 µM.
The target in test [10] is T3, Ephrin type-B receptor 1 (Homo sapiens) (UniProt P54762).
T3 sequence (whole entry): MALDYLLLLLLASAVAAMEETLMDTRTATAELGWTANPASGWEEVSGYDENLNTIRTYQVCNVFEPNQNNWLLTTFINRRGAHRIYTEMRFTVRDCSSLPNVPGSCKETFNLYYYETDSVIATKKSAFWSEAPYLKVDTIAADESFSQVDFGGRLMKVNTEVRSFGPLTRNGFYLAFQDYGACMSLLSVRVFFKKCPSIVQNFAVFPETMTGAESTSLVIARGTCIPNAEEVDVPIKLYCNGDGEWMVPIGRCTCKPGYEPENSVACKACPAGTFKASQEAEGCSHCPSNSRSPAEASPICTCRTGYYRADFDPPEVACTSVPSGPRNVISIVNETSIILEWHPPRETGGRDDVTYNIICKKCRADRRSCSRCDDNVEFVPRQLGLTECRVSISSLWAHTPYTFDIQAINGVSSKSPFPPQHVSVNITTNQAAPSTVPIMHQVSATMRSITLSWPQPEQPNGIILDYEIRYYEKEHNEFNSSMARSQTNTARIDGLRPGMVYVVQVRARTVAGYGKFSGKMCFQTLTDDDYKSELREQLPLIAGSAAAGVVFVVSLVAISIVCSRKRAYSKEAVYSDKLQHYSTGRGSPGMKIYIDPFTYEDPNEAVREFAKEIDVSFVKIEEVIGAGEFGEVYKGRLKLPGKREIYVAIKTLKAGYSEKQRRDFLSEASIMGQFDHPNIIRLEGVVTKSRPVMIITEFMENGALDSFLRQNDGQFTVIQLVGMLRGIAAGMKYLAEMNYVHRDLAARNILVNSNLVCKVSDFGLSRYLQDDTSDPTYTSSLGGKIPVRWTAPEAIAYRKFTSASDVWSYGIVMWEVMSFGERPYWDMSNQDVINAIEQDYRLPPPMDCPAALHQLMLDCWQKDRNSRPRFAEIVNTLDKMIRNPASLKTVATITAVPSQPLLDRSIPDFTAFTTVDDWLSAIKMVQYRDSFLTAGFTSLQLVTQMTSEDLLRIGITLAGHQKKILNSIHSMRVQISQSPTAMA
As to conditions: at 1 µM.

Chain of Ephrin type-A receptor 7 (Homo sapiens) (Q15375 28-998 limits assumed): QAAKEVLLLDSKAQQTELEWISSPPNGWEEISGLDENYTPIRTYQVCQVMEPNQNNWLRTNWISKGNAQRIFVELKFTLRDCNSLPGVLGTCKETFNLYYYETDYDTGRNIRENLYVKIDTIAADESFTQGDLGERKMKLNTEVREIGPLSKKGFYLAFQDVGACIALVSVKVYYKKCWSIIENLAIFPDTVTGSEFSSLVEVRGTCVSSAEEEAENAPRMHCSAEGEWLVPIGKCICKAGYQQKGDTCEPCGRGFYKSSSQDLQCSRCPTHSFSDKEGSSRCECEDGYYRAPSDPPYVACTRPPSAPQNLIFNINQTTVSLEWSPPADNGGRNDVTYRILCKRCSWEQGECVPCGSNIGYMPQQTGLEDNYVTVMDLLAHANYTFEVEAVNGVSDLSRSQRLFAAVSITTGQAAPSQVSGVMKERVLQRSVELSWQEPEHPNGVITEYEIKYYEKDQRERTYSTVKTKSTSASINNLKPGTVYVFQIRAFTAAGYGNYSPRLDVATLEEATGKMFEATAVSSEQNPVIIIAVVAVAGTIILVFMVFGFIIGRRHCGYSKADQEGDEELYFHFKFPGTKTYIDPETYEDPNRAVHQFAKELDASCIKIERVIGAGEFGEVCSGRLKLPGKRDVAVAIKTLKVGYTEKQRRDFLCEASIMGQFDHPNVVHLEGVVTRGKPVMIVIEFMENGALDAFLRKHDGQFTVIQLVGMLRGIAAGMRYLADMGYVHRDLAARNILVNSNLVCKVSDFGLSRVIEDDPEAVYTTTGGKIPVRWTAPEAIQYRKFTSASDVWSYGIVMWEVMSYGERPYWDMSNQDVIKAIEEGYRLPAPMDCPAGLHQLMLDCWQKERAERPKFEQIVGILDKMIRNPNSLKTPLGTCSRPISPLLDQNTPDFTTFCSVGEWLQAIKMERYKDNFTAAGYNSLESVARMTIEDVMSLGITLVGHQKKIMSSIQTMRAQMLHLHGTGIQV
Chain of Ephrin type-A receptor 5 (Homo sapiens) (P54756 whole entry): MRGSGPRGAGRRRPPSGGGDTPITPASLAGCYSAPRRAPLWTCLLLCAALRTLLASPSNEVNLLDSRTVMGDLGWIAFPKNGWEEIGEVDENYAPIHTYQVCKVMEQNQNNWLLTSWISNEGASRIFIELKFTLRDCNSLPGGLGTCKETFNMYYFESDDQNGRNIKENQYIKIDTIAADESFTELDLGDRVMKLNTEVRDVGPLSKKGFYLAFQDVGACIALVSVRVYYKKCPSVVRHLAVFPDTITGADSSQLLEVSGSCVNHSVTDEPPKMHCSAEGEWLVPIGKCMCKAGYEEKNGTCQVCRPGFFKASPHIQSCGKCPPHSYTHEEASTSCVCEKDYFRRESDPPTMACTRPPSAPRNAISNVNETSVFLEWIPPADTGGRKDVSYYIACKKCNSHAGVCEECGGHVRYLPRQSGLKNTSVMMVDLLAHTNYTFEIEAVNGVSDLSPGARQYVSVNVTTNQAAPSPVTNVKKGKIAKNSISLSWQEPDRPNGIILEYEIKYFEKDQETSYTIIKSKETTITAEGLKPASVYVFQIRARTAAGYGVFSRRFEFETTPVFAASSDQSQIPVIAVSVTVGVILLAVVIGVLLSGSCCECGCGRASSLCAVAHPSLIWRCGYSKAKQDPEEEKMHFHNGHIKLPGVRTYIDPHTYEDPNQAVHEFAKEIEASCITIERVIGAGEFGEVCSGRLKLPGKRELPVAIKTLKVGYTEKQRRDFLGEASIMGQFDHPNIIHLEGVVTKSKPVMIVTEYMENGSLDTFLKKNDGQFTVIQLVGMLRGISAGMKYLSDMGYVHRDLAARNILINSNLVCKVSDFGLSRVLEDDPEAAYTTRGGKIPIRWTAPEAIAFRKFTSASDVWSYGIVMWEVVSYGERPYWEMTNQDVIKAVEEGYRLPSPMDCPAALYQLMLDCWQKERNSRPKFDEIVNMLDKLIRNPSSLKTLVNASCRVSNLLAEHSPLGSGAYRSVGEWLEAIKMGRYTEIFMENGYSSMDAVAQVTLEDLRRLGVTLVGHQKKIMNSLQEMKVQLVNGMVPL

What is called residual activity is the signal under treatment as a percentage of the control signal. Consider `COc1ccc(OC)c2c(=S)c3ccccc3[nH]c12`, for which the residual activity was determined as 97% in [1]; 100% in [2]; 105% in test [3]; 101% in [4]; 96% in test [5]; 92% in test [6]. The residual activity is 89% in test [7], 96% in [8], 100% in test [9] and 97% in [10].
